Screens (PubChem)
KCC2 mod – modulators of human KCC2 chloride dependent transport; KCC2 cells, thallium flux FluoZin-2 fluorescence; B-score of Tl+ flux slope (higher = more flux/activation; lower = inhibition) at 10 µM; hit rate 2.2% among 190,000; AID 1456;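 active = thallium flux slope and its plate-corrected score both differing from the plate sample mean at a set confidence after two filtering rounds, in either direction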;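 also: slope of fluorescence scaled to starting intensity during 10 to 20 s after thallium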
EP2 antag – inhibitors of human EP2 prostaglandin E2 receptor. P43116. C6 glioma cells expressing human EP2, cAMP TR-FRET; cells stimulated with saturating PGE2. inhibition, % at 25 µM. hit rate 0.52% among 260,000. AID 1422;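 active = percent inhibition above 40 after rounding to a whole number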;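 also: rat C6 glioma host cells with rolipram phosphodiesterase inhibitor present; the protocol text gives 20 µM as final concentration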
Target sequence (P43116 whole entry, looked up): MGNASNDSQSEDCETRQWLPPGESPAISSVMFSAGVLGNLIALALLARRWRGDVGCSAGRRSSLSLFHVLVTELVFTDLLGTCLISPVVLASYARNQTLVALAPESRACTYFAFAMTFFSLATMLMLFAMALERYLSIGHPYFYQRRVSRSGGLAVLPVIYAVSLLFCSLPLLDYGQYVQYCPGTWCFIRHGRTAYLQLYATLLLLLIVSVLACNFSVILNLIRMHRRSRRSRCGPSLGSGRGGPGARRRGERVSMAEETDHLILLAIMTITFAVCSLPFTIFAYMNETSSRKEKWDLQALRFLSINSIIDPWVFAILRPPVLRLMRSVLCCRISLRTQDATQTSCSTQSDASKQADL
S1P3 antag – antagonists of human S1P3 receptor; inhibition, % at 4.98 µM; CHO S1P3 NFAT-BLA reporter, FRET fluorescence, antagonist mode; hit rate 0.27% among 170,000; Q99500;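 active = inhibition above the plate cutoff, the mean inhibition of test wells on that plate plus 3 SD, cut at about 28% in these data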;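 also: cells challenged with S1P at its EC80 of 0.8 µM; blue over green emission ratio from cleaved BLA substrate after 4 h stimulation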
Target sequence (Q99500 whole entry, looked up): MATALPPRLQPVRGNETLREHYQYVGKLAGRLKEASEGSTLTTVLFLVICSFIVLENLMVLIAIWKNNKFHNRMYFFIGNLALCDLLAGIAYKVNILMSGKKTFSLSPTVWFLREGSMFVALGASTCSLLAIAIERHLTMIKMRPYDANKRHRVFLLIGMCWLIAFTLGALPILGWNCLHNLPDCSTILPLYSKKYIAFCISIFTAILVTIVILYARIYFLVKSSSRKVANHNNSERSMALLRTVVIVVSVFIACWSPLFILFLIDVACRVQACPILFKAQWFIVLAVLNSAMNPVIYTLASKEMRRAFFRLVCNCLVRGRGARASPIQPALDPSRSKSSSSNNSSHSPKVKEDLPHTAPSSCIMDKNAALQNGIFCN
EP2 mod – EP2 receptor (human) modulation | P43116 | induction, % at 25 µM | EP2-expressing cells, cAMP HTRF FRET, PGE2 co-stimulation | AID 940 | hit rate 0.83% among 260,000;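 active = compounds whose cAMP rise, as percent of the full-agonist control response, exceeds 60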;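 also: rat C6 glioma line stably carrying human EP2 under a CMV promoter; the protocol text gives 20 µM as final concentration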
KCC2 sec1 – KCC2 (human) modulation, secondary assay. shares compounds with KCC2 mod. HEK293-KCC2, thallium flux, FluoZin2 fluorescence; active compounds read high. normalised thallium flux (F/F0 slope) at 10 µM. hit rate 15% among 3,700. AID 1713;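 active = thallium flux slope above the same plate's solvent-only control mean plus 3 SD; inconclusive = the two replicate wells disagree; inactive = no significant difference from solvent-only control wells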
KCC2 bumet counter – thallium flux persisting under bumetanide in KCC2 cells, counter-screen secondary assay; normalized thallium flux at 10 µM; shares compounds with KCC2 mod; HEK293-KCC2 + bumetanide/ouabain, thallium flux FluoZin2; active compounds read high; hit rate 49% among 3,700;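 active = thallium entry rate above the same plate's blocked-transporter control wells by more than 3 SD; inconclusive = the two repeat wells disagree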;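 also: raw slope of fluorescence over initial fluorescence between 10 and 20 s after thallium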
KCC2 secondary2 – KCC2 (human) modulation, second secondary assay. normalized thallium flux at 10 µM. AID 1715. HEK293-KCC2, thallium flux FluoZin2 fluorescence; actives lie on both sides; F/F0 rise rate, 10–20 s post-thallium. shares compounds with KCC2 mod. hit rate 23% among 3,700;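 active = thallium flux slope more than 3 SD above or below the plate's solvent-only control mean, mostly below; inconclusive = the two repeat wells disagreed; inactive = no significant shift from solvent-only controls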
HEK counter1 – acts in parental HEK cells, KCC2 counter-screen; shares compounds with KCC2 mod; HEK293 parental cells, thallium flux FluoZin2, ouabain; baseline-ratio fluorescence slope, 10–20 s after thallium; thallium flux rate (normalised fluorescence) at 10 µM; hit rate 46% among 3,700;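 active = thallium flux rate significantly above the same plate's solvent-only control wells, beyond their mean plus 3 SD; inconclusive = the two replicate wells gave conflicting results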
KCC2 retest ouab – confirmation of human KCC2 modulators with ouabain; AID 1717; hit rate 48% among 3,700; raw Tl+ flux slope (below DMSO = inhibition, above = activation) at 10 µM; shares compounds with KCC2 mod; HEK293-KCC2, thallium flux FluoZin2 fluorescence; bidirectional: low = inhibitor, high = activator;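 active = thallium flux slope beyond 3 SD from same-plate DMSO control mean in most replicates, usually higher, sometimes lower; inconclusive = repeat tests gave conflicting results; inactive = no significant difference from controls in most replicates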;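 also: slope of initial-normalized fluorescence between seconds 10 and 20 after thallium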
HEK counter2 – counter-screen for KCC2 modulators: effect in parental HEK293 cells. shares compounds with KCC2 mod. thallium flux FluoZin-2 fluorescence slope. thallium flux slope at 10 µM. hit rate 33% among 3,700;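 active = thallium flux slope above the same plate's solvent-control mean plus 3 SD in both duplicate wells; inconclusive = duplicate wells that disagreed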;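 also: run without ouabain in cells lacking the KCC2 cotransporter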
Of the large screens only hits and unclear results are named; the others gave an inactive call (follow-up assays come after a bar, where shown). Only some compounds are listed: those with a hit (about 3.1% of all), similar ones and a draw of the others.

CC(=O)NC1=NN(C(C)=O)C(C)(C)S1	none (no result: KCC2 mod, S1P3 antag)
O=C(CSc1nnc(-c2cccs2)n1CC1CCCO1)c1cc2ccccc2o1 (configuration not stated)	KCC2 mod -3.28 (no result: EP2 antag) | KCC2 sec1 inactive | KCC2 bumet counter inactive | KCC2 secondary2 inactive | HEK counter1 inactive | KCC2 retest ouab inactive | HEK counter2 inactive
CC(=O)N(Cc1cc2cc3c(cc2[nH]c1=O)OCCO3)CC1CCCO1 (configuration not stated)	none (no result: KCC2 mod, S1P3 antag)
Cc1nn(CC(=O)N[C@@H](Cn2nc(-c3cccs3)ccc2=O)C(C)C)c(C)c1C	none (no result: KCC2 mod, S1P3 antag)
CCOC(=O)N1CCN(C(=S)NC(=O)c2ccc(F)cc2)CC1	KCC2 mod 4.2 | KCC2 sec1 inactive | KCC2 bumet counter 0.011 | KCC2 secondary2 inactive | HEK counter1 0.013 | KCC2 retest ouab inactive | HEK counter2 0.016
Cc1ccc(-n2c([C@@H]3C[C@H]3c3ccccc3)n[nH]c2=S)cc1	none
Cc1ccc(CNc2c(-c3ccco3)nc3cnccn23)cc1	none (no result: KCC2 mod, EP2 antag, S1P3 antag)
O=C(CSc1ccccc1C(=O)NCc1ccccc1)NC12CC3CC(CC(C3)C1)C2	KCC2 mod -3.6 | KCC2 sec1 inconclusive | KCC2 bumet counter inconclusive | KCC2 secondary2 0.022 | HEK counter1 inactive | KCC2 retest ouab inconclusive | HEK counter2 inactive
CN(c1ccccc1)S(=O)(=O)c1ccc(C(=O)Nc2nnc(-c3ccc(F)cc3)o2)cc1	KCC2 mod 17.6 | KCC2 sec1 0.0133 | KCC2 bumet counter 0.0556 | KCC2 secondary2 inactive | HEK counter1 inconclusive | KCC2 retest ouab 0.0383 | HEK counter2 inactive
O=C(NC(=S)N1CCN(c2ccccn2)CC1)c1ccccc1	KCC2 mod 17.4 | KCC2 sec1 inactive | KCC2 bumet counter 0.0427 | KCC2 secondary2 inactive | HEK counter1 0.0295 | KCC2 retest ouab 0.0389 | HEK counter2 0.0191
CCn1c(O)c(N=NC(=S)NCC2CCCO2)c2ccccc21 (configuration not stated)	KCC2 mod 53 | KCC2 sec1 inactive | KCC2 bumet counter 0.0781 | KCC2 secondary2 0.0582 | HEK counter1 0.0553 | KCC2 retest ouab 0.0674 | HEK counter2 0.0563
Cc1nn(-c2ccccc2)c(N)c1Sc1cccc([N+](=O)[O-])c1	KCC2 mod -7.03 | KCC2 sec1 inactive | KCC2 bumet counter inactive | KCC2 secondary2 inactive | HEK counter1 0.00531 | KCC2 retest ouab inactive | HEK counter2 inactive
CN(CC(=O)N1CCN(Cc2ccccc2)CC1)S(=O)(=O)c1cccc2nsnc12	KCC2 mod -3.16 | KCC2 sec1 inactive | KCC2 bumet counter inactive | KCC2 secondary2 0.0204 | HEK counter1 inactive | KCC2 retest ouab 0.0125 | HEK counter2 inactive
CN(C)c1ccc(C(=O)Nc2nnc(-c3ccc(Cl)cc3)o2)cc1	KCC2 mod 20.2 | KCC2 sec1 inactive | KCC2 bumet counter 0.0598 | KCC2 secondary2 0.0457 | HEK counter1 0.0537 | KCC2 retest ouab 0.0511 | HEK counter2 0.0264
CCC1CCCCN1C(=O)c1c[nH]c2ccc(S(=O)(=O)N(C)c3ccc(Cl)cc3)cc2c1=O (configuration not stated)	none (no result: KCC2 mod, S1P3 antag) | KCC2 sec1 inactive | KCC2 bumet counter inconclusive | KCC2 secondary2 inconclusive | HEK counter1 inactive | KCC2 retest ouab inactive | HEK counter2 inactive
N#CCSc1ncnc2ccccc12	none
O=C(Cn1nc(-c2ccccc2F)ccc1=O)NCc1ccc2c(c1)OCO2	KCC2 mod -3.88 | KCC2 sec1 inconclusive | KCC2 bumet counter inactive | KCC2 secondary2 inconclusive | HEK counter1 inactive | KCC2 retest ouab inactive | HEK counter2 inactive
Cc1cc(C(=O)CSc2nc(N)cc(=O)[nH]2)c(C)n1CCc1ccc(F)cc1	KCC2 mod -4.18 (no result: S1P3 antag) | KCC2 sec1 inactive | KCC2 bumet counter inactive | KCC2 secondary2 inactive | HEK counter1 inactive | KCC2 retest ouab inactive | HEK counter2 inactive
Cc1cc(C)c(C#N)c(Oc2ccccc2)n1	none (no result: S1P3 antag)
Cc1cc(S(=O)(=O)N(Cc2ccccc2)Cc2ccc(N(C)C)cc2)ccc1-n1cnnn1	none
CN1[C@@H](C(=O)NCc2ccco2)C[C@@H](c2ccc(F)cc2)NS1(=O)=O	none (no result: KCC2 mod, EP2 antag, S1P3 antag)
Cc1cccc(NC(=O)CSc2nc3c(=O)[nH]c(=O)[nH]c3n2C)c1	none (no result: KCC2 mod, S1P3 antag)
O=C(NC1CCCC1)c1ccccc1OCc1ccccc1	KCC2 mod -3.6, EP2 mod 62 | KCC2 sec1 inactive | KCC2 bumet counter inconclusive | KCC2 secondary2 inactive | HEK counter1 0.0047 | KCC2 retest ouab 0.015 | HEK counter2 inactive
COc1cccc(C(=O)Nc2nc3cc(Cl)c(OC)cc3s2)c1	none (no result: KCC2 mod, S1P3 antag)
COc1ccc2c(c1)Cc1sc(NC(=O)c3cc(OC)c(OC)c(OC)c3)nc1-2	none (no result: KCC2 mod, S1P3 antag)
CC(NCCCN(C)C)C(=O)N1CCc2ccccc21 (configuration not stated)	none (no result: KCC2 mod, S1P3 antag)
CN1CCN(C(=S)NC(=O)c2ccc(C(C)(C)C)cc2)CC1	KCC2 mod 11 | KCC2 sec1 inactive | KCC2 bumet counter 0.018 | KCC2 secondary2 inactive | HEK counter1 0.016 | KCC2 retest ouab inconclusive | HEK counter2 0.015
O=C(CN(Cc1ccccc1)S(=O)(=O)c1ccc2c(c1)OCCO2)Nc1ccc2c(c1)OCCO2	none (no result: KCC2 mod) | KCC2 sec1 inactive | KCC2 bumet counter inactive | KCC2 secondary2 0.025 | HEK counter1 0.00622 | KCC2 retest ouab inconclusive | HEK counter2 inactive
COc1ccc(/C=C/C(=O)NC(=S)N2CCSCC2)cc1	KCC2 mod 8.69 | KCC2 sec1 inactive | KCC2 bumet counter 0.034 | KCC2 secondary2 inactive | HEK counter1 0.0159 | KCC2 retest ouab 0.0249 | HEK counter2 0.0175
CCCn1nc(Oc2nc(NCC)nc(NC(C)C)n2)ccc1=O	KCC2 mod -4.38 (no result: S1P3 antag) | KCC2 sec1 inactive | KCC2 bumet counter inactive | KCC2 secondary2 inactive | HEK counter1 inactive | KCC2 retest ouab inactive | HEK counter2 inactive
CCC(=O)N(Cc1ccc2c(c1)OCO2)Cc1cc2ccc(C)cc2[nH]c1=O	none (no result: KCC2 mod, S1P3 antag)
CCOC(=O)N1CCN(c2nc3ccccc3nc2C(C#N)S(=O)(=O)c2ccc(C)cc2)CC1 (configuration not stated)	none (no result: KCC2 mod, EP2 antag) | KCC2 sec1 inactive | KCC2 bumet counter inactive | KCC2 secondary2 0.027 | HEK counter1 inconclusive | KCC2 retest ouab inconclusive | HEK counter2 inconclusive
O=c1c2ccccc2nc(-c2ccc([N+](=O)[O-])cc2)n1O	KCC2 mod 9.04 | KCC2 sec1 inconclusive | KCC2 bumet counter 0.0204 | KCC2 secondary2 inactive | HEK counter1 0.0161 | KCC2 retest ouab 0.0276 | HEK counter2 inconclusive
